# Test results published in PubChem BioAssay (NCATS).
# Results filed as inconclusive are left out. Entries that show only a call come without a potency. The source made the active and inactive calls. Unless noted, calls come from the whole dose curve; as a rule, active = well fitted curve in the direction sought with a large enough effect; inconclusive = small, poorly fitted or top-dose-only effect, or another doubt; inactive = no such curve, though single readings can be large; an effect the other way counts as inactive or inconclusive.
# What was measured:
# [1] = target: Thioredoxin reductase 1, cytoplasmic (Rattus norvegicus) (UniProt O89049); assay: qHTS Assay for Inhibitors of Mammalian Selenoprotein Thioredoxin Reductase 1 (TrxR1) (AID 488773); details: Potency: inhibition; note: nearly all actives have a fitted effect of over 40% in size; note: potency is the fitted concentration of half-maximal effect
# Method in brief: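 Steps: enzyme (90 nM) plus NADPH (400 uM final), 5 min at ~22 deg C; compound added, 15 min; selenite (400 uM final) added; fluorescence followed for 8 min. Concentration-response curves derived from the normalized delta values.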
# [2] = target: Flap endonuclease 1 (Homo sapiens) (UniProt P39748); assay: qHTS Validation Assay for the Inhibitors of Human Flap endonuclease 1 (FEN1) (AID 488816); note: potency is the fitted concentration of half-maximal effect
# Method in brief: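 Readings taken at 0 and 15 min after starting the reaction with 50 nM (final) substrate supplied the signal. Compounds had first sat with 10 nM FEN1 reagent for 15 min at room temperature. Values come from Hill-equation concentration-response fits.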
# [3] = target: M-phase phosphoprotein 8 (Homo sapiens) (UniProt Q99549); assay: qHTS Validation Assay for Inhibitors for MPP8 Chromodomain Interactions with Methylated Histone Tails (AID 488949);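 note: AlphaScreen signal from MPP8 chromodomain bound to biotinylated H3K9me3 peptide; top concentration of the series differs between compounds; nearly all actives have a fitted effect of over 55% in size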
# Method in brief: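 Disruption of the preformed MPP8–trimethyl-H3K9 peptide complex (both 50 nM, 30 min, RT) is measured after 30 min compound exposure, using AlphaScreen proximity beads; aurintricarboxylic acid titration serves as plate control.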
# [4] = target: Chromobox protein homolog 1 (Homo sapiens) (UniProt P83916); assay: qHTS Validation Assay for Inhibitors of HP1-beta Chromodomain Interactions with Methylated Histone Tails (AID 488953); note: nearly all actives have a fitted effect of over 50% in size; note: potency is the fitted concentration of half-maximal effect
# Method in brief: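 Measured as loss of AlphaScreen luminescence from streptavidin donor and nickel acceptor beads (10 ug/mL final) bridging HP1-beta and biotin-H3(1-18)K9me3, each 50 nM. Compounds met the preassembled complex for 30 min at RT.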
# [5] = target: Methanococcus maripaludis chaperonin (MmCpn) (UniProt Q6LX38); assay: High-Throughput Screening for Modulators of Cytosolic Chaperonin Activity: MmCpn Primary Screen (AID 488978);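 note: 50 nM MmCpn enzyme hydrolysing 30 µM ATP at 37 °C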
# Method in brief: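 Measures ATPase turnover of the M. maripaludis chaperonin (50 nM final) against 30 uM ATP over 10 min at 37C, with compound added 5 min beforehand at room temperature. ADP is quantified by HTRF immunodetection.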
# [6] = target: D(1A) dopamine receptor (Homo sapiens) (UniProt P21728); assay: HTS Assay for Allosteric Agonists of the Human D1 Dopamine Receptor: Primary Screen for Agonists (AID 488981); note: potency is the fitted concentration of half-maximal effect
# Method in brief: (§1)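 Calcium flux in an inducible, force-coupled HEK293 Trex D1 line (overnight at 30 C): agonist mode is the 180 s kinetic read after compound; potentiator mode is the following 180 s read after dopamine at EC20.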
# [7] = target: D(1A) dopamine receptor (Homo sapiens) (UniProt P21728); assay: HTS Assay for Allosteric Agonists of the Human D1 Dopamine Receptor: Primary Screen for Potentiators (AID 488982)
# Method in brief: as §1
# [8] = target: D(1A) dopamine receptor (Homo sapiens) (UniProt P21728); assay: HTS Assay for Allosteric Agonists of the Human D1 Dopamine Receptor: Primary Screen for Antagonists (AID 488983);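 note: calcium flux response to an EC80 dopamine challenge measured with no-wash dye; nearly all actives have a fitted effect of over 65% in size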; note: potency is the fitted concentration of half-maximal effect
# Method in brief: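 Screening of inducible HEK293 T-REx D1 cells: compound first, EC80 dopamine 180 s later, each phase read kinetically for calcium over 180 s.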
# [9] = Validation screen for small molecules that induce genotoxicity in human embryonic kidney (HEK293T) cells expressing luciferase-tagged ELG1 (AID 493106)
# Method in brief: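 Reporter-gene quantitative HTS in HEK293T cells carrying luciferase-tagged ELG1, whose level climbs under genotoxic stress. Compound exposure lasts 16 hr at 37 °C before luciferase detection.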
# [10] = target: ATPase family AAA domain-containing protein 5 (Homo sapiens) (UniProt Q96QE3); assay: Validation screen for small molecules that inhibit ELG1-dependent DNA repair in human embryonic kidney (HEK293T) cells expressing luciferase-tagged ELG1 (AID 493107);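 note: cells co-treated with the DNA-damaging agent 5-fluorouridine alongside compound; series mostly up to about 46 µM; inhibitors lower the ELG1-luciferase luminescence signal; nearly all actives have a fitted effect of over 70% in size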
# Method in brief: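 Quantitative HTS in HEK293T cells carrying luciferase-tagged ELG1, stimulated with 5-fluorouridine alongside compound for 16 hr. Loss of luciferase signal marks inhibition of ELG1 response.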
# [11] = Nrf2 qHTS screen for inhibitors: Validation (AID 493153; active = well fitted inhibition curve with a large enough effect in the main read-out, with a control signal flat, not every such curve was filed as active); details: viability change: measured here: cytotoxicity max response
# Method in brief: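 Dose-response validation uses reporter A549 cells with firefly luciferase under an antioxidant response element. Compounds stay on cells 18-24 h at 37°C, and luminescence indicates Nrf2-driven transcription.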
# [12] = qHTS for Inhibitors of Cell Surface uPA Generation: Validation Assay (AID 493164);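 note: RAW 264.7 macrophage cells exposed to compound for 18 h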
# Method in brief: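 RAW 264.7, 4000 cells/well, o/n plating; cpd 7-pt 1:5 dilution 2.45 nM–38.3 uM final; 18 h, 37 C/5% CO2; ATP-Lite, 5 s luminescence exposure.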
# [13] = target: Peptidyl-prolyl cis-trans isomerase NIMA-interacting 1 (Homo sapiens) (UniProt Q13526); assay: qHTS Validation Assay to Find Inhibitors of Pin1 (AID 504536; active = well fitted inhibition curve with a large enough effect in the polarisation, with a control signal flat, not every such curve was filed as active; the % refers to the polarisation)
# Method in brief: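 Fluorescence polarization competition: compounds (titration) displace HiFluor-488-labeled Pin1-1b peptide from Pin1 (0.3 uM final) in pH 7.5 HEPES buffer with DTT, 10 min at room temperature; %Activity normalized to no-enzyme wells, curves fitted.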
# [14] = target: Transient receptor potential cation channel subfamily V member 1 (Homo sapiens) (UniProt Q8NER1); assay: HTS Assay for Compounds that Act as Enhancers of the Vanilloid Receptor 1 (AID 488979)
# Method in brief: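 Calcium influx kinetics via Fluo-8 (480/520 nm) in TRPV1-expressing cells, 2000/well cultured overnight at 35.5C. Compound-alone read 3 min (agonist phase), followed by EC20 capsaicin challenge for 2 min (enhancer phase).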
# [15] = target: Thyrotropin receptor (Homo sapiens) (UniProt P16473); assay: qHTS Assay for Antagonists of the Thyroid Stimulating Hormone Receptor (AID 488980); note: series mostly up to about 58 µM
# Method in brief: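 Cells expressing human TSHR (HEK293) are dispensed in HBSS/HEPES containing 70 uM RO 20-1724, compound is added, then TSH at EC80 (4 nM final). Antibody in lysis buffer follows, 30 minutes at room temperature before HTRF detection.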
# [16] = target: Thyrotropin-releasing hormone receptor (Homo sapiens) (UniProt P34981); assay: qHTS for Small Molecule Agonists and Allosteric Enhancers of Human TRH Receptor: Validation Screen for Agonists (AID 493127;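 active = calcium activation more than 3 SD above the typical response in the agonist read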;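 note: intracellular calcium rise by fluo-8 fluorescence before TRH EC20 addition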); details: TRH receptor agonist cell assay; at 2 µM; stronger effect = higher value
# Method in brief: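 Gq-coupled calcium mobilization in TRHR cells after compound addition, monitored kinetically with fluo-8 dye on an FDSS reader.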
# [17] = target: Galactokinase (Homo sapiens) (UniProt P51570); assay: qHTS Validation Assay for Inhibitors of Human Galactokinase (GALK) (AID 493189)
# Method in brief: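 Compounds were pin-transferred into ATP buffer, then GALK-galactose mix was added (final 5 nM enzyme, 100 uM galactose, 35 uM ATP). After 1 h at room temperature, remaining ATP was measured luminescently.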
# [18] = Validation screen for small molecules that induce DNA re-replication in SW480 colon adenocarcinoma cells (AID 504364)
# Method in brief: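 Cells are treated 48 hr with test compound, stained 40 min with Hoechst at 37 C, and scanned for nuclear fluorescence; compounds inducing re-replication increase nuclei with elevated intensity.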
# [19] = target: ATP-dependent 6-phosphofructokinase (Trypanosoma brucei brucei) (UniProt O15648); assay: qHTS Assay to Find Inhibitors of T. brucei phosphofructokinase: hit validation (AID 492961); note: potency is the fitted concentration of half-maximal effect
# Method in brief: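 In this biochemical qHTS validation, titrated compounds were tested against 1.25 nM PFK with 0.1 mM ATP and 0.5 mM F6P. Percent activity came from controls lacking or containing enzyme.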
# [20] = target: Tyrosyl-DNA phosphodiesterase 1 (Homo sapiens) (UniProt Q9NUW8); assay: Confirmation Assay for Inhibitors of Tyrosyl-DNA Phosphodiesterase (TDP1) (AID 489007); details: recombinant human TDP1 enzymatic activity, dose-response; note: potency is the fitted concentration of half-maximal effect; nearly all actives have a fitted effect of over 40% in size
# Method in brief: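 Confirmation of primary-screen follow-ups in a qHTS format. Substrate cleavage by Tdp1 (1 nM) of a 3'-phosphotyrosine-FITC, 5'-biotin oligo (15 nM) was monitored as decreased AlphaScreen signal after a 5 min room-temperature reaction.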
# Chain of Galactokinase (Homo sapiens) (P51570 whole entry, looked up): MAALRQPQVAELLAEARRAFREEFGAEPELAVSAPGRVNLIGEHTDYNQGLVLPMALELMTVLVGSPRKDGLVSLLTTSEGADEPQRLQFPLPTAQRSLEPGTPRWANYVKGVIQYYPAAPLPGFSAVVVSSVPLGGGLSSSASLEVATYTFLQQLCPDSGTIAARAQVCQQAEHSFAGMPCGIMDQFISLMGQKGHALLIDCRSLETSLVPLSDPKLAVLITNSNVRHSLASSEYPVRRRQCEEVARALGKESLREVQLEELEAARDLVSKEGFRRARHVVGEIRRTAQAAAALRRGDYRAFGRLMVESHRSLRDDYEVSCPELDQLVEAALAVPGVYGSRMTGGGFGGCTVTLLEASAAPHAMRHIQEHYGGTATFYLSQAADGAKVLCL
# Chain of Transient receptor potential cation channel subfamily V member 1 (Homo sapiens) (Q8NER1 whole entry, looked up): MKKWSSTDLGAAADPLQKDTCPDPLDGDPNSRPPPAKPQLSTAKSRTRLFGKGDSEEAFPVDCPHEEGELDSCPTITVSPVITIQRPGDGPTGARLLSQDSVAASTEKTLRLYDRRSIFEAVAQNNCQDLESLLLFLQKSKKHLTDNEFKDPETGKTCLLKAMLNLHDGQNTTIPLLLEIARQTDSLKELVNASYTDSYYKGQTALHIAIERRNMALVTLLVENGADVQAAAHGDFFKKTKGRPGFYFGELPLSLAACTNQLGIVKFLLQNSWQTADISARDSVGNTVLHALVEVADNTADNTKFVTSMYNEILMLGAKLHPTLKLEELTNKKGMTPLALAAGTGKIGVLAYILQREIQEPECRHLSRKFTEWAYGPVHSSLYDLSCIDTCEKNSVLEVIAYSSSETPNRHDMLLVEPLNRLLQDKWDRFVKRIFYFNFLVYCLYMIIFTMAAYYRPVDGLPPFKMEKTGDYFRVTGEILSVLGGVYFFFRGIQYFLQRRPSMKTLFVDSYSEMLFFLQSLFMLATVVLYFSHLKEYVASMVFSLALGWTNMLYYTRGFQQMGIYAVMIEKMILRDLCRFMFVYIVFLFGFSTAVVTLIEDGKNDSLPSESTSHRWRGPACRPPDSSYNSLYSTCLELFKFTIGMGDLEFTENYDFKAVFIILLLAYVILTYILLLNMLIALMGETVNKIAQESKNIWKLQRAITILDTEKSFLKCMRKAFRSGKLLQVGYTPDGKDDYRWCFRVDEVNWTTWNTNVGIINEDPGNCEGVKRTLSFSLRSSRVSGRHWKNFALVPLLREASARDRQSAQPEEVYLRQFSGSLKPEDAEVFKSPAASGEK
# Chain of Peptidyl-prolyl cis-trans isomerase NIMA-interacting 1 (Homo sapiens) (Q13526 whole entry, looked up): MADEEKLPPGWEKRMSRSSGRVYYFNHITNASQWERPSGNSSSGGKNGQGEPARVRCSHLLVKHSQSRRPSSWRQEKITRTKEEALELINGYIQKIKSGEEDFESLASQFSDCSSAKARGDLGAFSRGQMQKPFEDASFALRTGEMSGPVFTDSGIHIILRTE
# Chain of Methanococcus maripaludis chaperonin (MmCpn) (Q6LX38 1-543): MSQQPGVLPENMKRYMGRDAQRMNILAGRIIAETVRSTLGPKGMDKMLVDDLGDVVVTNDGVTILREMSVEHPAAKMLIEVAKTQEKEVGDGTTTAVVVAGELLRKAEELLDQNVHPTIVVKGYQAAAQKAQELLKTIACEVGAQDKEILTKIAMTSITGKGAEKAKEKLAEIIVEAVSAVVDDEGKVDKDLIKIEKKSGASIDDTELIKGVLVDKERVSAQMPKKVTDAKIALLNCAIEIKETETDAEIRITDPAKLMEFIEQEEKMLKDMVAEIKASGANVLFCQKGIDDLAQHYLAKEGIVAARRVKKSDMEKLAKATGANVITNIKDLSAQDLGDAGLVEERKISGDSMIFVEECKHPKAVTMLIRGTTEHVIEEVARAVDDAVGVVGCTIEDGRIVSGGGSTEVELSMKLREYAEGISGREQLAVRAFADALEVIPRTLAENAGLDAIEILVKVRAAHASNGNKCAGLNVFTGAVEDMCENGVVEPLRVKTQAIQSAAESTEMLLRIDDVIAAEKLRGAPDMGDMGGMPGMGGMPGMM
# Chain of Chromobox protein homolog 1 (Homo sapiens) (P83916 whole entry, looked up): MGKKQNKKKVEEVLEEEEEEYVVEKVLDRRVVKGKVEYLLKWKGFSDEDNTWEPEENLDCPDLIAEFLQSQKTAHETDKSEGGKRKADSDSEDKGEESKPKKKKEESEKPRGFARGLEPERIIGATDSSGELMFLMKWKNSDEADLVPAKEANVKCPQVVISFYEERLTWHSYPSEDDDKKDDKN
# Chain of Thyrotropin-releasing hormone receptor (Homo sapiens) (P34981 whole entry, looked up): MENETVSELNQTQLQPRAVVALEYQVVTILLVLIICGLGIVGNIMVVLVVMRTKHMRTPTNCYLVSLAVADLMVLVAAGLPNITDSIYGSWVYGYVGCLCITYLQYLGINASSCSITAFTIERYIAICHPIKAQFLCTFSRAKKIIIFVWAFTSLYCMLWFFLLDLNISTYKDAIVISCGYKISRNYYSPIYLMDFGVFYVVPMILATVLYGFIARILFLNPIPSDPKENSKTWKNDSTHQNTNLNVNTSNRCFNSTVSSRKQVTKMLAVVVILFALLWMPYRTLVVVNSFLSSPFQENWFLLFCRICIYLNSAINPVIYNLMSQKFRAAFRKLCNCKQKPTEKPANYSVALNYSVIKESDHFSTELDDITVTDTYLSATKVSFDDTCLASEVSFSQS
# Chain of Thioredoxin reductase 1, cytoplasmic (Rattus norvegicus) (O89049 whole entry, looked up): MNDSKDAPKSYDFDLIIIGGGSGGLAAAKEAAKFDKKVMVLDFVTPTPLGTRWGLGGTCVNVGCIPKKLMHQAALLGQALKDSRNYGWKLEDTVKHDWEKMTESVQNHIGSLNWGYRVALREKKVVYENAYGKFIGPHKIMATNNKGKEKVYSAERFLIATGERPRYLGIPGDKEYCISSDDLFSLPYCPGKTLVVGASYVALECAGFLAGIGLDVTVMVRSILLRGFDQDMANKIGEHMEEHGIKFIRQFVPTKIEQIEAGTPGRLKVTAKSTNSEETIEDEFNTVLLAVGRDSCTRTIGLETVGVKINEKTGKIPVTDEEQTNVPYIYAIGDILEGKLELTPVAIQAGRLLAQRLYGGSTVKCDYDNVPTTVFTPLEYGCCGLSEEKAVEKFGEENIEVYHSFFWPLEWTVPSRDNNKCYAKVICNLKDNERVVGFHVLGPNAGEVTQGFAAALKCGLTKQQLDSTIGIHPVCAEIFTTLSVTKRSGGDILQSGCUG
# Chain of ATP-dependent 6-phosphofructokinase (Trypanosoma brucei brucei) (O15648 whole entry, looked up): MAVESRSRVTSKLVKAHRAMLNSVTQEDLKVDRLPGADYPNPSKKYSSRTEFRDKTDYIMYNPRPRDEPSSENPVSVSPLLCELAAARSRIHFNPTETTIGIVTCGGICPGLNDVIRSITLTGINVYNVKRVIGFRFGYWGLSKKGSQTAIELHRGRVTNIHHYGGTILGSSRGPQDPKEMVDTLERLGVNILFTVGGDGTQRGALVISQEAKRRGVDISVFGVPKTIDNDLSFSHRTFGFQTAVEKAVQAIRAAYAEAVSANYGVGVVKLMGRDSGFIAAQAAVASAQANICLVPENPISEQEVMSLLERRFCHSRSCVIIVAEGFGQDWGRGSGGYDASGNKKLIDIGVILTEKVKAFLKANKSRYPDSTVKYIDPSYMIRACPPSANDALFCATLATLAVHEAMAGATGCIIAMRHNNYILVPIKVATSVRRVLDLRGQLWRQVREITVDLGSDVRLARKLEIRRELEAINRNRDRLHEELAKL
# Chain of Thyrotropin receptor (Homo sapiens) (P16473 whole entry, looked up): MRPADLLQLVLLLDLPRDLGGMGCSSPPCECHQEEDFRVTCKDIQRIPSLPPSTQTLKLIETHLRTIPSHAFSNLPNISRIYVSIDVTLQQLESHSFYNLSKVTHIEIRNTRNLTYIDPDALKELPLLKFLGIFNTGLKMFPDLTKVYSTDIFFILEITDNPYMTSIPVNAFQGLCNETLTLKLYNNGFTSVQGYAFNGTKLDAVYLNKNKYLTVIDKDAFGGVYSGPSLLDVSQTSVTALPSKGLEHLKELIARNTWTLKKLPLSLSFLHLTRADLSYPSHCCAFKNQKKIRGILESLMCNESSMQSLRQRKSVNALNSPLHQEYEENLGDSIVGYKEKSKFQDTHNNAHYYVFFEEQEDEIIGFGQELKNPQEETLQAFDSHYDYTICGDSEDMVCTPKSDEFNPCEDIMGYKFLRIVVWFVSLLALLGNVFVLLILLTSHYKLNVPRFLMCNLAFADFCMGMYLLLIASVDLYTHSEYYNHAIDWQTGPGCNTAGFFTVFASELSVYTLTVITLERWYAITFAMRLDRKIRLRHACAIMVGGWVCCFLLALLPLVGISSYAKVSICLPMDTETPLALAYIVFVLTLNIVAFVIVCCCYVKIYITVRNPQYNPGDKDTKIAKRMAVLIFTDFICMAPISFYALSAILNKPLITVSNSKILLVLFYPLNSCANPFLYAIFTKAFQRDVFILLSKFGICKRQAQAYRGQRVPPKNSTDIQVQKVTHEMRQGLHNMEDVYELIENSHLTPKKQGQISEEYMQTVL
# Chain of D(1A) dopamine receptor (Homo sapiens) (P21728 whole entry, looked up): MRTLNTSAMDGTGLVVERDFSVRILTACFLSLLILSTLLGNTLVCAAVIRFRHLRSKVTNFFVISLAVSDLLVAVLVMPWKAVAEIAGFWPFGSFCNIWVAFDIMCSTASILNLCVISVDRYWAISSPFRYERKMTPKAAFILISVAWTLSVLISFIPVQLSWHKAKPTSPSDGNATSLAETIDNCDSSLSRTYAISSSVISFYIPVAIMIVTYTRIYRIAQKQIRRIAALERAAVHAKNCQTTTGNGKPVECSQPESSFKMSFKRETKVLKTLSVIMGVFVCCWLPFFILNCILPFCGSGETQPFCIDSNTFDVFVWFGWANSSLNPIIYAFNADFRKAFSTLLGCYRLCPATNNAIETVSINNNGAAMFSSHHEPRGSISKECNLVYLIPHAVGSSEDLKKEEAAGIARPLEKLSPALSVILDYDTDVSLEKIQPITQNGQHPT
compound,measurement,setting,value
O=C(N[C@H]1CN2CCC1CC2)c1ccc(Cl)cc1,Potency,[1],inactive
same,Potency,[2],inactive
same,Potency,[3],inactive
same,Potency,[4],inactive
same,outcome,[5],inactive
same,Potency,[6],inactive
same,outcome,[7],inactive
same,Potency,[8],inactive
same,outcome,[9],inactive
same,Potency,[10],inactive
same,outcome,[11],inactive
same,viability change,[11],-3.51%
same,outcome,[12],inactive
same,outcome,[13],inactive
CC1=NN=C(c2ccc(N)cc2)c2cc3c(cc2C1)OCO3,Potency,[1],inactive
same,Potency,[2],inactive
same,Potency,[4],inactive
same,outcome,[5],inactive
same,outcome,[14],inactive
same,outcome,[15],inactive
same,Potency,[6],inactive
same,outcome,[7],inactive
same,Potency,[8],inactive
same,outcome,[9],inactive
same,activation,[16],0.438% (inactive)
same,outcome,[11],inactive
same,viability change,[11],-4.5%
same,outcome,[12],inactive
same,outcome,[17],inactive
same,outcome,[18],inactive
same,outcome,[13],inactive
O=[N+]([O-])c1ccc([As](=O)(O)O)cc1,Potency,[19],inactive
CNCCc1ccc(O)c(O)c1,Potency,[1],13.4 µM (active)
same,Potency,[2],2.99 µM (active)
same,outcome,[5],inactive
same,outcome,[14],inactive
same,outcome,[15],inactive
same,Potency,[6],0.282 µM (active)
same,outcome,[7],inactive
same,Potency,[8],0.251 µM (active)
same,outcome,[9],inactive
same,activation,[16],-0.25% (inactive)
same,outcome,[11],inactive
same,viability change,[11],0.688%
same,outcome,[12],inactive
same,outcome,[17],inactive
same,outcome,[13],inactive
CC(Cc1ccc(O)cc1)NCC(O)c1cc(O)cc(O)c1 (centres undefined),Potency,[1],inactive
same,Potency,[4],inactive
same,outcome,[5],inactive
same,outcome,[14],inactive
same,outcome,[15],inactive
same,Potency,[6],inactive
same,outcome,[7],inactive
same,Potency,[8],inactive
same,outcome,[9],inactive
same,activation,[16],0.688% (inactive)
same,outcome,[11],inactive
same,viability change,[11],-4.39%
same,outcome,[12],inactive
same,outcome,[17],inactive
same,outcome,[18],inactive
same,outcome,[13],inactive
Clc1ccc(C(c2ccc(Cl)cc2)n2cc[n+](CC(OCc3ccc(Cl)cc3Cl)c3ccc(Cl)cc3Cl)c2)cc1 (centres undefined),Potency,[2],inactive
same,Potency,[4],50.1 µM (active)
same,outcome,[14],inactive
same,outcome,[15],inactive
same,outcome,[9],inactive
same,activation,[16],-4.62% (inactive)
same,outcome,[17],inactive
O=C(O)C(Cl)Cl,Potency,[19],inactive
CC(=O)[O][Hg][c]1ccccc1,Potency,[20],10 µM (active)
same,Potency,[19],7.94 µM (active)
Oc1ccc2c3c1O[C@H]1c4[nH]c5c(c4C[C@@]4(O)[C@@H](C2)N(CC2CC2)CC[C@]314)C[C@@]1(O)[C@H]2Cc3ccc(O)c4c3[C@@]1(CCN2CC1CC1)[C@H]5O4,Potency,[1],inactive
same,outcome,[5],inactive
same,outcome,[14],inactive
same,outcome,[15],inactive
same,Potency,[6],inactive
same,outcome,[7],inactive
same,Potency,[8],inactive
same,outcome,[9],inactive
same,activation,[16],0.625% (inactive)
same,outcome,[11],inactive
same,viability change,[11],0%
same,outcome,[12],inactive
same,outcome,[17],inactive
same,outcome,[18],inactive
same,outcome,[13],inactive
Cc1cc(O)ccc1Cl,Potency,[19],inactive
CCn1cc(C(=O)O)c(=O)c2cc3c(cc21)OCO3,Potency,[4],0.0067 µM (active)
CC[C@@]1(O)C(=O)OCc2c1cc1n(c2=O)Cc2cc3ccccc3nc2-1,Potency,[1],inactive
same,Potency,[2],inactive
same,outcome,[5],inactive
same,outcome,[14],inactive
same,outcome,[15],inactive
same,Potency,[6],inactive
same,outcome,[7],inactive
same,Potency,[8],inactive
same,outcome,[9],inactive
same,activation,[16],-0.188% (inactive)
same,outcome,[12],inactive
same,outcome,[17],inactive
same,outcome,[18],inactive
same,outcome,[13],inactive
